Source: the supplement of paper PMC12494721
Where a name gives a salt, the structure may show the parent alone.

Experiments:
Details in all cases: incubation time: 27 h, anaerobic, 37 °C;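 for the amine columns active = adjusted P below 0.05 in both replicates with a change the same way and a mean fold change under 0.8 or over 1.25; inactive = the rest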
[1] = tested on: Clostridium sporogenes DSM 1664; assay: growth (OD595) fold change vs plate DMSO controls (fold change (ratio)); higher = more growth
How it was run: (§1)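 Growth is the fold change relative to the median of plate DMSO controls. Readings came from anaerobic mGAM cultures in 96-well plates grown for 27 h at 37 °C and read at 595 nm. They were blank-subtracted, corrected for compound background with 20 µM compound solutions in water, and converted to OD with a calibration factor of 5. Values are means of 2 biological replicates, and fold changes above 1.5 were set to NA.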

[2] = tested on: Escherichia coli IAI1; assay: as above
How it was run: as §1

[3] = tested on: Klebsiella aerogenes DSM 30053; assay: as above
How it was run: as §1

[4] = tested on: Ruminococcus gnavus DSM 108212; assay: as above
How it was run: as §1

[5] = tested on: Klebsiella aerogenes DSM 30053; assay: fold change of Histamine concentration vs plate DMSO controls (fold change (ratio)); higher = more amine produced, active = hit call of the paper (significant change in both replicates, either direction)
How it was run: (§2)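 Anaerobic mGAM cultures of four gut bacterial strains were grown at 37 °C for 27 h in 80 µL wells, starting at OD 0.1 before 1:1 dilution. Compounds were at 20 µM final (sweeteners 50 µM). Whole cultures were extracted with cold acetonitrile/methanol containing 0.1% formic acid and centrifuged. Amines were quantified by LC–triple-quadrupole MS (dynamic MRM) against external calibration curves and drift-corrected within batch. Each value is the fold change versus plate DMSO controls, averaged over 2 biological replicates.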

[6] = tested on: Clostridium sporogenes DSM 1664; assay: fold change of Tryptamine concentration vs plate DMSO controls (fold change (ratio)); higher = more amine produced, active = hit call of the paper (significant change in both replicates, either direction)
How it was run: as §2

[7] = tested on: Ruminococcus gnavus DSM 108212; assay: as above
How it was run: as §2

[8] = tested on: Escherichia coli IAI1; assay: fold change of Putrescine concentration vs plate DMSO controls (fold change (ratio)); higher = more amine produced, active = hit call of the paper (significant change in both replicates, either direction)
How it was run: as §2

[9] = tested on: Klebsiella aerogenes DSM 30053; assay: as above
How it was run: as §2

[10] = tested on: Escherichia coli IAI1; assay: fold change of Cadaverine concentration vs plate DMSO controls (fold change (ratio)); higher = more amine produced, active = hit call of the paper (significant change in both replicates, either direction)
How it was run: as §2

[11] = tested on: Klebsiella aerogenes DSM 30053; assay: as above
How it was run: as §2

[12] = tested on: Ruminococcus gnavus DSM 108212; assay: fold change of 2-Phenylethylamine concentration vs plate DMSO controls (fold change (ratio)); higher = more amine produced, active = hit call of the paper (significant change in both replicates, either direction)
How it was run: as §2

Structure (SMILES) | growth [1] | growth [2] | growth [3] | growth [4] | fold change of Histamine concentration [5] | fold change of Tryptamine concentration [6] | fold change of Tryptamine concentration [7] | fold change of Putrescine concentration [8] | fold change of Putrescine concentration [9] | fold change of Cadaverine concentration [10] | fold change of Cadaverine concentration [11] | fold change of 2-Phenylethylamine concentration [12]
C[C@]12C=CC(=O)C=C1CC[C@@H]1[C@@H]2C(=O)C[C@@]2(C)[C@H]1CC[C@]2(O)C(=O)CO [Prednisone] (20 µM) | 1.04 | 1.05 | 1.08 | 1.1 | 0.861 (inactive) | 1.04 (inactive) | 1.04 (inactive) | 1.07 (inactive) | 0.941 (inactive) | 1.08 (inactive) | 1.02 (inactive) | 1.02 (inactive)
CN(C)C(=O)C(CCN1CCC(O)(c2ccc(Cl)cc2)CC1)(c1ccccc1)c1ccccc1 [Loperamide hydrochloride] (20 µM) | 1.1 | 1.04 | 1.05 | 0.853 | 0.935 (inactive) | 0.976 (inactive) | 0.949 (inactive) | 1 (inactive) | 0.963 (inactive) | 1.02 (inactive) | 1.02 (inactive) | 0.915 (inactive)
CCCC(=O)Nc1ccc(OCC(O)CNC(C)C)c(C(C)=O)c1 (configuration not stated) [Acebutolol hydrochloride] (20 µM) | 0.937 | 0.989 | 0.971 | 0.781 | 1.06 (inactive) | 1.03 (inactive) | 1.03 (inactive) | 0.996 (inactive) | 1.01 (inactive) | 0.958 (inactive) | 0.99 (inactive) | 0.985 (inactive)
OC[C@@H](O)[C@H](O)[C@@H](O)CO [Xylitol] (50 µM) | 1 | 1.05 | 1.11 | 1.12 | 1.08 (inactive) | 1.06 (inactive) | 1.06 (inactive) | 1.03 (inactive) | 1.19 (inactive) | 0.916 (inactive) | 1.02 (inactive) | 1.08 (inactive)
COc1cc2nc(N3CCN(C(=O)C4COc5ccccc5O4)CC3)nc(N)c2cc1OC (configuration not stated) [Doxazosin mesylate] (20 µM) | 0.926 | 0.974 | 0.995 | 1.13 | 1.01 (inactive) | 1.1 (inactive) | 0.943 (inactive) | 1.02 (inactive) | 1 (inactive) | 0.983 (inactive) | 0.991 (inactive) | 0.932 (inactive)
CO[C@H]1/C=C/O[C@@]2(C)Oc3c(C)c(O)c4c(O)c(c(/C=N/N5CCN(C)CC5)c(O)c4c3C2=O)NC(=O)/C(C)=C\C=C\[C@H](C)[C@H](O)[C@@H](C)[C@@H](O)[C@@H](C)[C@H](OC(C)=O)[C@@H]1C [Rifampicin] (20 µM) | 0.000637 | 0.224 | 0.627 | 0.187 | 0.732 (inactive) | 0.0227 (active) | 0.145 (active) | 0.718 (active) | 0.768 (inactive) | 1.14 (inactive) | 1.06 (inactive) | 0.131 (active)
